# Laboratory results as given in paper PMC8384837, “Expanding the binding specificity for RNA recognition by a PUF domain”.
# Changes are numbered by the printed parent chain.
# Experiments:
# Assay in all cases: yeast three-hybrid, YBZ-1, SC-Leu-His + 0.5 mM 3-AT, 4 days
# Settings in all cases: tags: N-Gal4 AD-HA kept; label: inside an RPR1-promoter hybrid RNA with tandem MS2 sites; ssRNA
# [1] = target: T1, PUM1 PUF domain R6-CYR (Homo sapiens, UniProt Q14671 828-1176, N1043C;Q1047R)
# T1 sequence: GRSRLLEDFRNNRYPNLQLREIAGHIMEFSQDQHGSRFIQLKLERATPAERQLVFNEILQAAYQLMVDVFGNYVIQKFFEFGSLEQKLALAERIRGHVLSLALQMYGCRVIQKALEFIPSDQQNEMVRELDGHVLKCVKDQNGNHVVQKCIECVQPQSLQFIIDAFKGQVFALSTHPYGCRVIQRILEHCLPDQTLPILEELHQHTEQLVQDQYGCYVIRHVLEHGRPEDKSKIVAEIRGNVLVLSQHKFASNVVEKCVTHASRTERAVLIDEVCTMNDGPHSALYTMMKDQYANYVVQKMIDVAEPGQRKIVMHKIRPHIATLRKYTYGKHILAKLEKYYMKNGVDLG
# Outline: (§1)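 Sequencing with Illumina followed PCR amplification of the repeat regions from transformants grown four days on SC-Leu (input) or SC-Leu-His + 0.5 mM 3-AT (selection). The transformants were strain YBZ-1 with a LexA–MS2 coat fusion and a HIS3 reporter, carrying Pumilio-1 PUF domain libraries and matching RNA elements. The interaction score is the log change in variant frequency from input to selection, computed in log2 with a pseudocount of 1 for absent variants.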
# [2] = target: PUM1 PUF domain R3-RAY (Homo sapiens, UniProt Q14671 828-1176, C935R;R936A;Q939Y)
# Outline: as §1
# [3] = target: PUM1 PUF domain R1-GQK (Homo sapiens, UniProt Q14671 828-1176, S863G;R864Q;Q867K)
# Outline: as §1
# [4] = target: PUM1 PUF domain R1-KYS (Homo sapiens, UniProt Q14671 828-1176, S863K;R864Y;Q867S)
# Outline: as §1
# [5] = target: PUM1 PUF domain R1-RGM (Homo sapiens, UniProt Q14671 828-1176, S863R;R864G;Q867M)
# Outline: as §1
# [6] = target: PUM1 PUF domain R8-YWR (Homo sapiens, UniProt Q14671 828-1176, N1122Y;Y1123W;Q1126R)
# Outline: as §1
# [7] = target: PUM1 PUF domain R8-TYR (Homo sapiens, UniProt Q14671 828-1176, N1122T;Q1126R)
# Outline: as §1
# [8] = target: PUM1 PUF domain R8-TFK (Homo sapiens, UniProt Q14671 828-1176, N1122T;Y1123F;Q1126K)
# Outline: as §1
# [9] = target: PUM1 PUF domain R5-KFA (Homo sapiens, UniProt Q14671 828-1176, C1007K;R1008F;Q1011A)
# Sequence of PUM1 PUF domain R5-KFA (Q14671 828-1176 C1007K/R1008F/Q1011A): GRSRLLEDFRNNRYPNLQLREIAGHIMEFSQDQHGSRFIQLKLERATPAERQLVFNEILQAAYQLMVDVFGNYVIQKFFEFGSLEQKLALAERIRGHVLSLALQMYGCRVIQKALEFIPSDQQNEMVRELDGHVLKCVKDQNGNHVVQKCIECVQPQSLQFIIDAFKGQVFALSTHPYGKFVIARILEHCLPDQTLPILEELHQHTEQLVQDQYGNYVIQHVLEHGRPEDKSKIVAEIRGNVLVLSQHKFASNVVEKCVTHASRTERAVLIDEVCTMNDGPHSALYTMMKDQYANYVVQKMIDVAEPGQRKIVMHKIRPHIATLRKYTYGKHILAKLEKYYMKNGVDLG
# Outline: as §1
# [10] = target: T2, PUM1 PUF domain R6-RFR (Homo sapiens, UniProt Q14671 828-1176, N1043R;Y1044F;Q1047R)
# T2 sequence: T1 sequence with C216R, Y217F
# Outline: as §1
sequence,measurement,setting,value
GGCUAGAACUAGUGGAUCCCCCGGCGCCCGGCGGCUCGAGCCCGGGUAAGUGCAAAUAGUCUGCAUGCCGCCGGGCGCCAUGCCUGCAGGUCGACUCUAGAAAACAUG,binding signal,[1],5.44 log2 enrichment (interaction score)
GGCUAGAACUAGUGGAUCCCCCGGCGCCCGGCGGCUCGAGCCCGGGUAAGUGUAAUUAGUCUGCAUGCCGCCGGGCGCCAUGCCUGCAGGUCGACUCUAGAAAACAUG,binding signal,[2],3.92 log2 enrichment (interaction score)
GGCUAGAACUAGUGGAUCCCCCGGCGCCCGGCGGCUCGAGCCCGGGUAAGUGUAAAUCGUCUGCAUGCCGCCGGGCGCCAUGCCUGCAGGUCGACUCUAGAAAACAUG,binding signal,[3],3.53 log2 enrichment (interaction score)
same,binding signal,[4],5.18 log2 enrichment (interaction score)
same,binding signal,[5],0.98 log2 enrichment (interaction score)
GGCUAGAACUAGUGGAUCCCCCGGCGCCCGGCGGCUCGAGCCCGGGUAAGCGUAAAUAGUCUGCAUGCCGCCGGGCGCCAUGCCUGCAGGUCGACUCUAGAAAACAUG,binding signal,[6],4.53 log2 enrichment (interaction score)
same,binding signal,[7],5.46 log2 enrichment (interaction score)
same,binding signal,[8],5.88 log2 enrichment (interaction score)
GGCUAGAACUAGUGGAUCCCCCGGCGCCCGGCGGCUCGAGCCCGGGUAAGUGUAAAUAGUCUGCAUGCCGCCGGGCGCCAUGCCUGCAGGUCGACUCUAGAAAACAUG,binding signal,[9],4.26 log2 enrichment (interaction score)
same,binding signal,[1],5.11 log2 enrichment (interaction score)
same,binding signal,[6],4.66 log2 enrichment (interaction score)
same,binding signal,[10],3.75 log2 enrichment (interaction score)
same,binding signal,[7],4.56 log2 enrichment (interaction score)
same,binding signal,[8],2.11 log2 enrichment (interaction score)
GGCUAGAACUAGUGGAUCCCCCGGCGCCCGGCGGCUCGAGCCCGGGUAAGUGAAAAUAGUCUGCAUGCCGCCGGGCGCCAUGCCUGCAGGUCGACUCUAGAAAACAUG,binding signal,[10],1.66 log2 enrichment (interaction score)
GGCUAGAACUAGUGGAUCCCCCGGCGCCCGGCGGCUCGAGCCCGGGUAAGUGUUAAUAGUCUGCAUGCCGCCGGGCGCCAUGCCUGCAGGUCGACUCUAGAAAACAUG,binding signal,[9],4.8 log2 enrichment (interaction score)
GGCUAGAACUAGUGGAUCCCCCGGCGCCCGGCGGCUCGAGCCCGGGUAAGUGUCAAUAGUCUGCAUGCCGCCGGGCGCCAUGCCUGCAGGUCGACUCUAGAAAACAUG,binding signal,[9],4.46 log2 enrichment (interaction score)
GGCUAGAACUAGUGGAUCCCCCGGCGCCCGGCGGCUCGAGCCCGGGUAAGUGUAAAUUGUCUGCAUGCCGCCGGGCGCCAUGCCUGCAGGUCGACUCUAGAAAACAUG,binding signal,[5],2.74 log2 enrichment (interaction score)
